About 83,000 compounds went through this panel and 20% of them were active in at least one assay; those are over-represented in the sample as a whole.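 Cell lines were cultured in 96-well plates, exposed to a single compound concentration, and assessed for percent growth 48 hours later.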 Calls of active or inactive are those of the source. How the source made its calls: active means growth percent below 10; inactive means the rest.

This assay has as its system HL-60(TB) leukemia. Put plainly: NCI-60 one-dose screen, 48 h (100 = growth as untreated, 0 = no growth, -100 = all killed). The settings on record: 10 µM unless noted.
In the case of `N#Cc1c(-c2ccc(Cl)cc2)nc(SCc2ccccc2)nc1N1CCNCC1`, the growth is 1.3% (active).
Take `CN1C(=S)N(C)C2C1NN=C1SC(c3ccccc3)=CC(=O)N12` (stereo not drawn): the growth is 80.7% (inactive).
With `O=c1c2ccccc2cc2n1CCN=C2c1ccccc1`, the growth is 97.8% (inactive).
For the compound `CC1(C)CC[C@]2(C(=O)NCCCCCCN(CCCN)CCCN)CC[C@]3(C)C(=CC[C@@H]4[C@@]5(C)CC[C@H](O)C(C)(C)[C@@H]5CC[C@]43C)[C@@H]2C1`, the growth is 99.1% (inactive).
Then `O=C1CSC(c2cn(-c3ccccc3)nc2-c2ccc(Cl)cc2)N1c1ccccc1` (stereo not drawn), with 117% (inactive); and `CC(C)(C)OC(=O)NCc1ccc(CNc2c([N+](=O)[O-])cnc3ccccc23)cc1`, with 49.1% (inactive).
Take `CC1OC(O[C@@H]2[C@H](O)C(CO)OC(O[C@H]3COC(O[C@H]4CC[C@]5(C)[C@H]6CC[C@]78OC[C@@]9(CCC(C)(C)C[C@H]97)[C@H](O)C[C@@]8(C)[C@]6(C)CC[C@H]5C4(C)C)[C@@H](OC4OC(CO)[C@@H](O)[C@@H](O)[C@@H]4O)[C@@H]3O)[C@H]2OC2OC[C@@H](O)[C@@H](O)[C@@H]2O)[C@@H](O)[C@@H](O)[C@H]1O` (stereo partly drawn): the growth was -61.4% (active).
As for `C/C(=N\NC(=O)Nc1ccccc1)c1nnn(-c2ccc([N+](=O)[O-])cc2)c1C`, the figure is 98.9% (inactive); as for `COc1ccc(C2CC(c3cccc(OCCCCOc4cccc(C5=NOC(c6ccc(OC)cc6)C5)c4)c3)=NO2)cc1` (stereo not drawn), 89.6% (inactive); as for `O=C(O)c1ccc(-n2cc(CNc3ccc(Cl)cc3)c(-c3ccc(F)cc3)n2)cc1`, 111% (inactive).
In the case of `Cc1nc(-c2cc3ccccc3c(N3CCN(C)CC3)n2)cs1`, the growth was 97.2% (inactive).
As for `N#Cc1nc(-c2ccccc2)oc1N1CC[C@@H](CO)C1`, the growth is 90.6% (inactive).
Take `N#Cc1nc(-c2ccccc2)oc1S(=O)(=O)N1CCN(CCc2ccccn2)CC1`: the growth was 5.71% (active).
With `CCN1C/C(=N\S(=O)(=O)c2ccccc2)N(CC)C1=S`, the growth is 100% (inactive).
In the case of `COc1cccc2cc(-c3cc4ccccc4[nH]3)/c(=N\NC(=O)c3ccc(Cl)cc3)oc12`, the growth is -11.8% (active).
As for `Cc1ccc2ccc3ccc(C)nc3c2n1.Cc1ccc2ccc3ccc(C)nc3c2n1.Oc1c(Cl)cc(Cl)c2ccc(CN3CCCCC3)nc12.[Ru]`, the figure is -52.1% (active).
Consider `COc1ccc(-c2ccnc3c(C#N)c(Nc4ccccc4)nn23)cc1OC`, for which the growth was 71.1% (inactive).
Take `CC(=O)Oc1ccc(CCN2C(=O)CSC2=S)cc1`: the growth was 57% (inactive).

The values above are taken from PubChem BioAssay (NCI).
